# Screening results (PubChem)
# Only a sample is shown.
# aSyn UTR act = Activators working through SNCA 5'UTR binding (MLPCN). alpha-synuclein 5'UTR reporter, activators screen. activity score, % (tested at 7.5 µM), hits read low. actives 7.1% (n = 300,000); in the data active = activity score below about -60%
# Numbers without * were called inactive.
SMILES,aSyn UTR act
Cc1ccc(OCC(=O)Nc2ccc(F)cc2)cc1,-95.6*
O=C(Nc1ccccc1)NC1CCCCC1,-66.4*
O=C(NCCc1ccc(O)cc1)c1ccc(Cl)cc1,-121.3*
O=C(Nc1ccc(-c2noc(CCc3ccccc3)n2)cc1)c1ccco1,-115.1*
Cc1nc2ccccc2n1/N=C/c1ccc([N+](=O)[O-])o1,-172.4*
Cc1[nH]c2ccccc2c1C(=O)CSc1nc2ccccc2c(=O)n1CCCN1CCOCC1,-66.9*
Cc1ccc2c(c1)Cc1nc3ccccc3nc1-2,71.2
Cc1ccccc1Nc1ncnc2c1cnn2-c1ccccc1,-111.6*
Cc1nn(C)c(C(=O)Nc2ccc(Br)cc2F)c1Br,-110.1*
O=[N+]([O-])c1ccc(-c2cnc(SCc3ccccc3Cl)[nH]2)cc1,-88.7*
CCS(=O)(=O)Nc1ccc(C2=NN(C(=S)Nc3ccccc3)C(c3ccco3)C2)cc1 (stereo unspecified),-80.5*
Cn1nc(C(=O)Nc2nc3ccccc3[nH]2)c2ccccc2c1=O,-144.1*
S=C(Nc1nc2c(s1)CCCC2)NC1CC1,-92.3*
CCOc1ccc(-c2cc(C(=O)N3CCN(c4ccccn4)CC3)c3ccccc3n2)cc1,-67.9*
NC(=O)N/N=C/c1sc(N2CCCCC2)nc1-c1cccs1,-66.6*
O=C(c1ccccc1)N1CCN(CC#Cc2ccccc2)CC1,-65.5*
CCc1ccc(N=C2N=C(N)c3ccccc32)cc1,-98.4*
CCCCN(C)C(=O)c1cc2cc3cc(OC)ccc3nc2o1,-121.1*
O=[N+]([O-])c1ccc(O)c(C=Nc2ccc3c(c2)OCO3)c1,-86.4*
CC(CNS(=O)(=O)c1cc(Cl)ccc1Cl)CN(C)C (stereo unspecified),-158.9*
O=C(c1ccccc1)c1ccc(Cn2cc(-c3ccccc3)nn2)cc1,-135.2*
CC1CCN(c2nc3ccc(C(=O)O)cc3s2)CC1,106.0
CCc1ccc(OCC(=O)Nc2ccc(-c3nc4ccccc4o3)c(O)c2)cc1,-97.0*
CSC1=NC2(CCCCC2)CC12C=CC(=O)C=C2,-62.6*
O=C(CCc1ccccc1)Nc1ccc(NC(=O)c2ccco2)nc1,-70.8*
SMILES,aSyn UTR act
O=C(NCc1cccnc1)c1ccc(-c2cc3ccccc3oc2=O)cc1,-138.7*
COC(=O)c1cccc(Nc2ncnc3ccc(C)cc23)c1,-88.1*
O=C(Nc1nc(=O)c2ccccc2s1)c1ccccc1,-156.6*
Cc1cc(C)nc(Nc2n[nH]c(-c3ccccc3C)n2)n1,-136.0*
N#C/C(=N\Nc1cccc(F)c1)C(=N)N1CCCCCC1,-94.9*
O=C(Nc1ccccc1)c1ccc(Br)o1,-73.3*
Cc1cccn2cc(COc3cccc([N+](=O)[O-])c3)nc12,-65.1*
COc1ccc(/C=N/Nc2cc(C)nc3ccccc23)cc1,-84.6*
N#Cc1c(-c2ccccc2)ccnc1Oc1ccccc1,-75.0*
Cc1ccccc1Nc1nnc(SCC2CCCCO2)s1 (stereo unspecified),-84.5*
CC1(C)CC(/C=C/c2ccccc2)=Nc2ccccc2N1,-154.5*
CSc1nnc(-c2cc(-c3ccc(C)cc3)nc3ccccc23)o1,57.0
CCOC(=O)C1CCN(C(=O)CCc2c(C)nc3cc(-c4ccccc4)nn3c2C)CC1,66.5
CC(=O)c1cccc(Nc2nc(-c3ccccc3)cs2)c1,-144.9*
Cc1ccc(/C=N/Nc2ccc(Cl)c(C(=O)O)c2)s1,-153.3*
Cn1cc(Br)c(C(=O)N/N=C/c2cc3c(cc2Cl)OCO3)n1,-140.3*
Fc1ccc(-n2nnc(-c3cccnc3Cl)n2)cc1,-86.4*
c1ccc(Oc2ccc3ccccc3n2)cc1,-129.5*
O=C(NC(=O)c1ccccc1)Nc1ccc(-c2cnco2)cc1,-143.4*
COc1cc(-c2nc(-c3ccccn3)no2)cc(OC)c1OC,-162.6*
O=c1[nH]c(-c2ccccn2)nc2sc(-c3ccccc3)cc12,-90.9*
O=C(c1ccc([N+](=O)[O-])o1)N1CCc2ccccc2C1,-103.3*
COc1ccc(OCc2nc3ccccc3[nH]2)cc1,-113.3*
COc1cc2ccccc2cc1C(=O)Nc1ccc(Cc2ccncc2)cc1,-128.9*
CCOc1ccc2nc(NC(=O)Cc3cccs3)sc2c1,-136.9*
SMILES,aSyn UTR act
O=C1c2cccc3c(N4CCCCC4)ccc(c23)C(=O)N1c1ccc(O)cc1,-72.4*
CC1CCCN(c2ccc([N+](=O)[O-])cc2C(=O)c2ccccc2)C1 (stereo unspecified),84.1
Cc1ccc(C(=O)N2CCN(c3ccc(NC(=S)NC(=O)c4cccs4)cc3)CC2)cc1,52.0
COc1ccc(Cc2nc(-c3ccccn3)no2)cc1,-120.4*
CCCCCc1ccc(-c2nnc(N)s2)cc1,-97.7*
O=C(Nc1ccccc1)N1CCC(c2ccccc2)C1 (stereo unspecified),-141.0*
Cn1cc(/C=C(\C#N)C(=O)Nc2ccccc2O)c2ccccc21,-118.4*
COc1ccc(NC(=O)C=C(C)C)cc1Cl,-122.2*
O=[N+]([O-])c1ccc(-c2cn(-c3ccccc3)c(=S)[nH]2)cc1,-100.6*
CN(C)S(=O)(=O)c1ccc(NC(=O)c2cc3ccccc3o2)cc1,-110.3*
Cc1cccc(/C(N)=N/OC(=O)c2cccnc2)c1,-73.4*
O=C(Nc1ccccc1)c1nnsc1S(=O)c1ccc(Cl)cc1 (stereo unspecified),-103.5*
CCOc1ccc(/C=N/n2cc(-c3ccccc3)[nH]c2=S)cc1,-64.8*
Cc1ccc(NC(=S)NC(=O)C2CCCC2)cc1C,-130.6*
COc1cccc(/C=N/Nc2nc(Nc3ccc([N+](=O)[O-])cc3)nc(N3CCCC3)n2)c1O,65.0
Oc1ccc(Cl)cc1CNc1ccc(Br)cn1,-141.8*
O=C(NC(=S)Nc1ccccc1O)c1ccc(Cl)cc1Cl,-106.3*
Cc1cc2ncn(/N=C/c3ccc([N+](=O)[O-])s3)c2cc1C,-117.3*
Clc1ccc(-c2csc(-c3cccnc3)n2)s1,-70.5*
COc1ccc(NC(=O)c2ccc3nccnc3c2)cc1,-102.2*
O=C(Nc1nc2ccccc2[nH]1)c1ccc(Cl)c(S(=O)(=O)N2CCCC2)c1,-148.3*
Fc1cc2[nH]c(=S)[nH]c2cc1Cl,41.8
Cc1cccc(-n2ncc3c(NCc4ccccn4)ncnc32)c1,-113.1*
Cc1cc(N/N=C/c2ccc(O)cc2O)nc(-c2ccccc2O)n1,74.6
COc1ccc(Cc2nc(-c3cccc(C)c3)no2)cc1,-102.3*
SMILES,aSyn UTR act
Cc1ccc(-c2cc(C(=O)Nc3ccc4c(c3)OCCO4)c3ccccc3n2)cc1,-74.3*
CC(=O)c1c(C)[nH]c(C(=O)NCCc2cccc(C)c2)c1C,-170.4*
O=C1C(C=Nc2ccc(F)cc2)=C(O)c2ccccc21,-213.9*
COc1ccc(C(=O)Nc2ccccc2C(=O)O)cc1Cl,-123.1*
O=C(Nc1ccccc1)Nc1ccc2nnsc2c1,-144.8*
Cn1c(/C=C/c2ccc(Cl)cc2Cl)c([N+](=O)[O-])c(=O)n(C)c1=O,-203.6*
O=C(O)c1ccc(Cl)c(S(=O)(=O)Nc2ccc(OCc3ccccc3)cc2)c1,-69.2*
O=C(COc1ccccc1)Nc1cccc(-c2nc3ccccc3[nH]2)c1,-63.5*
Cc1cccc(C)c1OCC(=O)N/N=C/c1ccc2c(c1)OCO2,-85.2*
O=C(c1ccccc1)c1c(O)nc(-c2ccccc2)n(-c2ccccc2)c1=O,-67.5*
N/C(=N\OC(=O)c1ccc2c(c1)OCO2)c1ccc(Cl)cc1,-165.0*
O=c1c2cc(-c3ccccc3)sc2ncn1/N=C/c1ccco1,-140.3*
COc1ccccc1/C=C/C=N/n1c(-c2ccccn2)n[nH]c1=S,-100.2*
CCOc1ccccc1OCCCOc1ccc(C)cc1Cl,-111.3*
Clc1ccc(Cn2nc(-c3ccccc3)nc2-c2ccccc2)cc1,-114.2*
